# Results as given in PubChem BioAssay (NCATS).
# A number with no mark means an inactive call. Records with an inconclusive call do not appear. Calls of active or inactive are those of the source. Unless noted, the call rests on the fitted dose curve; in most records, active means well fitted curve in either direction with a large enough effect (not every such curve was filed as active); inconclusive means small, poorly fitted or top-dose-only effect, or another doubt; inactive means flat fitted curve, though single readings scatter.
# How the values were obtained:
# [1] = molecular target: Lysosomal acid glucosylceramidase (Homo sapiens) (UniProt P04062); assay: Glucocerebrosidase-p2 (AID 348; in the data active means potency below about 10 µM; further: potency means the concentration at half of the fitted maximal effect); conditions: purified GBA, blue fluorogenic substrate, 40 min
# How it was run: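 Normal human glucocerebrosidase (0.2 nM) with blue fluorogenic substrate (80 uM final) in citrate/phosphate pH 5.9 with 10mM sodium taurocholate, 0.01% tween-20; 40 min RT, NaOH/glycine stop; fluorescence Ex 365/Em 440; AC50 from a titration from 0.6 nM upwards.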
# [2] = AP1 Signaling Pathway (AID 357); conditions: ME-180 AP-1-bla reporter, EGF-induced, beta-lactamase ratio, 5 h; at 7.69 µM (top of the series) unless noted; further: on the % scale 0 is the no-effect control and ±100 the full control effect
# How it was run: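 Modulation of EGF-driven AP-1 transcription was assessed with a beta-lactamase reporter in ME-180 cells. Compound and EC50 EGF were co-incubated 5 hours at 37 °C before 2.5-hour CCF4 loading at room temperature and dual-emission reading.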
# [3] = NFAT Signaling Pathway (AID 444); conditions: Jurkat NFAT-bla M1, carbachol, beta-lactamase ratio, 5 h; at 7.69 µM (top of the series) unless noted;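 further: carbachol stimulus at about its EC50 of 1 µM final; on the % scale 0 is the no-effect control and ±100 the full control effect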
# How it was run: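 Jurkat cells carrying an NFAT-driven β-lactamase reporter and co-transfected muscarinic M1 receptor were treated with compound plus carbachol (1 uM final, an EC50 level) for 5 h at 37 °C. CCF4 loading followed for 1 h at RT; 460/530 nm ratio gave %activity.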
# [4] = molecular target: Glucocorticoid receptor (Homo sapiens) (UniProt P04150); assay: GR-GFP Redistribution (AID 450;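 active means compounds whose dose series gives a full or clear partial fitted curve of increased nuclear translocation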; further: potency means the concentration at half of the fitted maximal effect); conditions: U2OS GR-GFP nuclear translocation, laser cytometry, 2 h
# [5] = molecular target: Glucocorticoid receptor (Homo sapiens) (UniProt P04150); assay: GR-EFC Redistribution (AID 451; calls by dose curve; further: potency means the concentration at half of the fitted maximal effect); conditions: CHO-K1 GR-EFC translocation, beta-gal luminescence, 2 h
# How it was run: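 CHO-K1 cells stably expressing nuclear-localized β-gal enzyme acceptor and GR fused C-terminally to the enzyme donor fragment; ligand-driven nuclear translocation restores β-gal by complementation. Compounds titrated up to 46 uM final, 2 h at 37 °C; luminescence read.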
# [6] = molecular target: Mitogen-activated protein kinase 10 (Mus musculus) (UniProt Q61831); assay: JNK3 AlphaScreen Assay (AID 530); conditions: JNK3 lysate, c-Jun phosphorylation; series mostly up to 11.4 µM;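 further: kinase came from lysate of stimulated human HepG2 cells; signal reports phosphorylation of biotinylated GST-cJun 1-79 at Ser73 with 10 µM ATP; on the % scale 0 is the no-effect control and ±100 the full control effect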
# How it was run: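 Biotinylated GST-cJun(1-79) served as substrate for JNK3 in HepG2 lysates stimulated with IL-1beta and TNF-alpha. ATP was 10 uM final, pH 7.6. Ser73 phosphorylation was quantified by AlphaScreen (680 nm excitation).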
# [7] = molecular target: 3',5'-cyclic-AMP phosphodiesterase 4B (Homo sapiens) (UniProt Q07343); assay: qHTS Assay for Inhibitors of PDE-IV (AID 607; active means well fitted activation curve with a large enough effect in the main read-out, with a control signal flat, not every such curve was filed as active; further: % of control where 0% means no effect); conditions: HEK293 ACTOne CNG channel cells, membrane potential fluorescence; series mostly up to 22.9 µM
# How it was run: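 Cell-based read-out of cAMP via a modified cyclic nucleotide-gated channel and membrane potential dye (535/590 nm) in HEK293 cells expressing PDE4 endogenously. Compounds tested up to 22.9 uM final; 100 uM RO 20-1724 reference.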
# [8] = qHTS Assay for Identification of Small Molecule Agonists for Hypoxia Response Element Signaling Pathway (AID 914; active means well fitted activation curve with a large enough effect in the signal ratio, with a control signal flat, not every such curve was filed as active; the % refers to the signal ratio; further: % of control where 0% means no effect); conditions: ME-180 HRE-bla reporter, beta-lactamase ratio, CoCl2, 17 h; activation: active compounds read high
# How it was run: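 Reporter activity (beta-lactamase, CCF4 460nm/530nm ratio) in HRE-bla ME-180 cells is recorded after 17 h compound exposure with EC50 CoCl2 at 37 degrees Celsius. AC50 values come from titration data.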
# [9] = molecular target: Cytochrome P450 2C19 (Homo sapiens) (UniProt P33261); assay: qHTS Assay for Inhibitors and Substrates of Cytochrome P450 2C19 (AID 899; active means well fitted curve in the direction sought with a large enough effect; an effect the other way counts as inactive or inconclusive; further: potency means the concentration at half of the fitted maximal effect; nearly all actives have a fitted effect of over 60% in size); conditions: recombinant CYP2C19, luciferin-H EGE luminescence; series mostly up to 11.4 µM
# How it was run: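 Human CYP2C19 (5nM) with Luciferin-H EGE at 10uM (its KM) in 50mM KPO4 was preincubated with compound for 10 min at 37C. NADPH regeneration started a 60 min 37C reaction. Luciferin was read by luminescence, normalized to 57uM ketoconazole.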
# [10] = molecular target: Cytochrome P450 2C9 (Homo sapiens) (UniProt P11712); assay: qHTS Assay for Inhibitors and Substrates of Cytochrome P450 2C9 (AID 883; active means well fitted curve in the direction sought with a large enough effect; an effect the other way counts as inactive or inconclusive; further: on the % scale 0 is the no-effect control and ±100 the full control effect; nearly all actives have a fitted effect of over 60% in size); conditions: recombinant CYP2C9, luciferin-H luminescence, 60 min; series mostly up to 11.4 µM
# How it was run: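 Human CYP2C9 (10nM) hydroxylated Luciferin-H (100uM, at its KM) to luciferin in 25mM KPO4. Compound was preincubated 10 min at 37C, then NADPH regeneration started a 60 min reaction at 37C. Luminescence was read after detection reagent, normalized to 57uM sulphaphenazole.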
# [11] = molecular target: Cytochrome P450 3A4 (Homo sapiens) (UniProt P08684); assay: qHTS Assay for Inhibitors and Substrates of Cytochrome P450 3A4 (AID 884; active means well fitted curve in the direction sought with a large enough effect; an effect the other way counts as inactive or inconclusive; further: on the % scale 0 is the no-effect control and ±100 the full control effect; nearly all actives have a fitted effect of over 50% in size); conditions: recombinant CYP3A4, Luciferin-PPXE luminescence; series mostly up to 57.1 µM
# How it was run: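 Luminescent readout of luciferin produced by CYP3A4 (20 nM) dealkylation of Luciferin-PPXE, 25 uM (its KM). NADPH-driven reaction ran 60 min at RT after 10 min compound preincubation; data scaled to 57 uM ketoconazole as 100% inhibition.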
# [12] = molecular target: Cytochrome P450 3A4 (Homo sapiens) (UniProt P08684); assay: qHTS Assay for Activators of Cytochrome P450 3A4 (AID 885; active means well fitted curve in the direction sought with a large enough effect; an effect the other way counts as inactive or inconclusive; further: nearly all actives have a fitted effect of over 65% in size; further: potency means the concentration at half of the fitted maximal effect); conditions: recombinant CYP3A4, Luciferin-PPXE luminescence, 60 min; series mostly up to 11.4 µM
# How it was run: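 Luminescent readout of luciferin formed from 25 uM Luciferin-PPXE (KM level) by 20 nM CYP3A4 in 200 mM KPO4, with 60 min NADPH-driven reaction at room temperature after 10 min compound exposure. Ketoconazole (57 uM) defined 100% inhibition.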
# [13] = Stat Signaling Pathway (AID 446); conditions: ME-180 (cervical carcinoma) SIE beta-lactamase reporter, IL-6 stimulated, 5 h; at 7.69 µM (top of the series) unless noted;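 further: ME-180 cervical cancer cells given 40 pM IL-6 alongside compound; SIE-controlled beta-lactamase reporter measured as 460/530 nm FRET emission ratio; on the % scale 0 is the no-effect control and ±100 the full control effect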
# How it was run: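 FRET read-out (405 nm excitation, 460/530 nm emission) of a beta-lactamase reporter under a STAT-inducible element in ME-180 cervical carcinoma cells. Cells with compound receive 40 pM IL-6 for 5 h. Values are normalised to AC90 stimulation and AC90 JAK-inhibitor controls.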
# [14] = molecular target: Cytochrome P450 2D6 (Homo sapiens) (UniProt P10635); assay: qHTS Assay for Inhibitors and Substrates of Cytochrome P450 2D6 (AID 891; active means well fitted curve in the direction sought with a large enough effect; an effect the other way counts as inactive or inconclusive; further: potency means the concentration at half of the fitted maximal effect; nearly all actives have a fitted effect of over 60% in size); conditions: recombinant CYP2D6, luciferin-ME EGE luminescence; series mostly up to 11.4 µM
# How it was run: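 Luminescent read-out of luciferin formed by 5 nM human CYP2D6 demethylating 30 uM Luciferin-ME EGE (Km level) over 60 min at room temperature after NADPH regeneration addition. Data normalized to full inhibition by 1.43 uM quinidine.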
# 3',5'-cyclic-AMP phosphodiesterase 4B (Homo sapiens), sequence (Q07343 whole entry, looked up): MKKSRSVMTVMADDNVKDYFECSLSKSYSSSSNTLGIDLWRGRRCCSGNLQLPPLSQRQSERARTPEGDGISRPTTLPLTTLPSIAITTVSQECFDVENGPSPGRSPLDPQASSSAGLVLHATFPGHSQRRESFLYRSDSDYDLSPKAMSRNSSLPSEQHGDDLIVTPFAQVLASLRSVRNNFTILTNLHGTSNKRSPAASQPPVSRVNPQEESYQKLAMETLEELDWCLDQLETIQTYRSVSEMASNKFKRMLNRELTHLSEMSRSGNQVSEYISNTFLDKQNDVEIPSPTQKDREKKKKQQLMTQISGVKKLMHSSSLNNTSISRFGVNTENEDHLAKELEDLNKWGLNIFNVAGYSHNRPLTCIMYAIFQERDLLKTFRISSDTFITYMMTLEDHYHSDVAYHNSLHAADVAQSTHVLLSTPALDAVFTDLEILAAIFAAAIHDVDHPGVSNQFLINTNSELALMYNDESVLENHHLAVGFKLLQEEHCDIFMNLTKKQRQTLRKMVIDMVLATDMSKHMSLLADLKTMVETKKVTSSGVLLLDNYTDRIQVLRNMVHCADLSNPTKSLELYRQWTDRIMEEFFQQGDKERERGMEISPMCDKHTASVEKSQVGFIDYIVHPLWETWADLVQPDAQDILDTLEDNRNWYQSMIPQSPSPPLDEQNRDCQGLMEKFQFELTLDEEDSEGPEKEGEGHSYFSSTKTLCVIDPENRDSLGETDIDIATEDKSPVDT
# Cytochrome P450 3A4 (Homo sapiens), sequence (P08684 whole entry, looked up): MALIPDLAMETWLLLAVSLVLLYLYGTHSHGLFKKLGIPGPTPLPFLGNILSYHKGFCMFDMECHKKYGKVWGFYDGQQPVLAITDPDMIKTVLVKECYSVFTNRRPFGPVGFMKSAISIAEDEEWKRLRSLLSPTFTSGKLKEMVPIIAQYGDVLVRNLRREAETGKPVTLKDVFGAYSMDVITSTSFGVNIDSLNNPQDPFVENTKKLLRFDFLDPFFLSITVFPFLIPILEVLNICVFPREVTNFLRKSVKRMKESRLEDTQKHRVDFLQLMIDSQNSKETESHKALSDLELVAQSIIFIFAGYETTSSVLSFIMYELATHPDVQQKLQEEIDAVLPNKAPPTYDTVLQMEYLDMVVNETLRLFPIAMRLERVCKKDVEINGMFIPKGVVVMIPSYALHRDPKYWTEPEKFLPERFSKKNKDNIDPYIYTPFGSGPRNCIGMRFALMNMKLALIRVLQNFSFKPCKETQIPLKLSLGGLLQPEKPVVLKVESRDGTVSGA
# Glucocorticoid receptor (Homo sapiens), sequence (P04150 whole entry, looked up, the tested form may be a part): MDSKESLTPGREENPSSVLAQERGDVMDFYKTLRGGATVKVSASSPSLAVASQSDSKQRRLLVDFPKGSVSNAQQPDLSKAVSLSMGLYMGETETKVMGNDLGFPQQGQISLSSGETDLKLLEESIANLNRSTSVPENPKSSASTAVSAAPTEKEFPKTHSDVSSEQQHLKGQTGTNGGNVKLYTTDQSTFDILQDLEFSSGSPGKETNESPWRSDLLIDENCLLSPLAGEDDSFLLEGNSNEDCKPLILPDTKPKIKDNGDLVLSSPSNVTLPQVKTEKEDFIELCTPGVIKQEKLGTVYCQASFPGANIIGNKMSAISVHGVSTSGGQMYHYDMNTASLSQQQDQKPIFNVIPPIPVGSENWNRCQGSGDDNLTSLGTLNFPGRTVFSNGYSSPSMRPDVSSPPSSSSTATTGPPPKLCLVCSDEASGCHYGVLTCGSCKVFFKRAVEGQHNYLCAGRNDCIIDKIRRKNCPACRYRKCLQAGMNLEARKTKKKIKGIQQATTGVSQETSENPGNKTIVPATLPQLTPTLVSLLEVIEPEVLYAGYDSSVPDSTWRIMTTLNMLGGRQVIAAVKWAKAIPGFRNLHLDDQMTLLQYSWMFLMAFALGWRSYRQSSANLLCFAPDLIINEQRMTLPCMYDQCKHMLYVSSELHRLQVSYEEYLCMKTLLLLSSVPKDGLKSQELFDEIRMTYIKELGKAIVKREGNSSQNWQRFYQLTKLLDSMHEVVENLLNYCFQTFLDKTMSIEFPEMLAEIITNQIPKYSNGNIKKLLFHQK
# Lysosomal acid glucosylceramidase (Homo sapiens), sequence (P04062 whole entry, looked up): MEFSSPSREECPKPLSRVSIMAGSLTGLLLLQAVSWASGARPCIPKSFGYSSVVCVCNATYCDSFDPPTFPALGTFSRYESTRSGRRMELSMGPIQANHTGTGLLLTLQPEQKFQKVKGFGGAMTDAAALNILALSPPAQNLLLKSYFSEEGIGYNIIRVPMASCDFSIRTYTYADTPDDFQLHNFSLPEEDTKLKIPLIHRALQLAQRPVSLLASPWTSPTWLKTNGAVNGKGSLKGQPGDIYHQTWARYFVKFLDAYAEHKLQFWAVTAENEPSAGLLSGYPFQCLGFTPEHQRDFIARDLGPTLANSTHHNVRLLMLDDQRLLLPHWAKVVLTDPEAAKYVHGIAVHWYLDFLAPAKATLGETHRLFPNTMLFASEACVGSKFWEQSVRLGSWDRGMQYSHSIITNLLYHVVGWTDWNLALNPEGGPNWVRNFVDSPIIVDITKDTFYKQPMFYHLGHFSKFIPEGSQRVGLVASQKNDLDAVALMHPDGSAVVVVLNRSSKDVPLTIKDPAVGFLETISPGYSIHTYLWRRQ
# Cytochrome P450 2C19 (Homo sapiens), sequence (P33261 whole entry, looked up): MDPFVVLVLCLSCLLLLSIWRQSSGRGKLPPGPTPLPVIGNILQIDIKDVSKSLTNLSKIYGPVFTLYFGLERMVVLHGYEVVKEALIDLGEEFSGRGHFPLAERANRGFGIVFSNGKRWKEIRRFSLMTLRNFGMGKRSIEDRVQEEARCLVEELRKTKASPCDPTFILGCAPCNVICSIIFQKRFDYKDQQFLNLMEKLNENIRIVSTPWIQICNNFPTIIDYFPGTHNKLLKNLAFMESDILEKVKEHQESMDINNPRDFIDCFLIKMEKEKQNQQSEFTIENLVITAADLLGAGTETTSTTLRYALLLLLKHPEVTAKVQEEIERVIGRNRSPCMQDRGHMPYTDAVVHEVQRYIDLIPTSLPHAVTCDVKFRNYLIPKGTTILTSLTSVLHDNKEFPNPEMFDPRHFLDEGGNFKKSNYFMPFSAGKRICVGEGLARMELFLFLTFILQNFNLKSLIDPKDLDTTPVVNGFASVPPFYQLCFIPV
# Cytochrome P450 2D6 (Homo sapiens), sequence (P10635 whole entry, looked up): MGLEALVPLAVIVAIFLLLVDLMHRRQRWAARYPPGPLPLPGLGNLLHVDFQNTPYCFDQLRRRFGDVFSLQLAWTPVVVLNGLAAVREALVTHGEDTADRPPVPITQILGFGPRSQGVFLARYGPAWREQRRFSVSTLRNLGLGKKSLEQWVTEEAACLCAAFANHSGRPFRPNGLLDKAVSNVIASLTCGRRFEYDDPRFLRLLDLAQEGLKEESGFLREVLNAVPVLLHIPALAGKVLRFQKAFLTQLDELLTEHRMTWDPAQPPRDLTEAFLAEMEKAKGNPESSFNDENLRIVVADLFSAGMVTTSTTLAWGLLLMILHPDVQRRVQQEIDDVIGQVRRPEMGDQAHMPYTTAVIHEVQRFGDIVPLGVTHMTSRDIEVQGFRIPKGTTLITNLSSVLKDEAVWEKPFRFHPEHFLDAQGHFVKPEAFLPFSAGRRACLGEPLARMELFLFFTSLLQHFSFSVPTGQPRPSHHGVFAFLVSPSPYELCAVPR
# Cytochrome P450 2C9 (Homo sapiens), sequence (P11712 whole entry, looked up): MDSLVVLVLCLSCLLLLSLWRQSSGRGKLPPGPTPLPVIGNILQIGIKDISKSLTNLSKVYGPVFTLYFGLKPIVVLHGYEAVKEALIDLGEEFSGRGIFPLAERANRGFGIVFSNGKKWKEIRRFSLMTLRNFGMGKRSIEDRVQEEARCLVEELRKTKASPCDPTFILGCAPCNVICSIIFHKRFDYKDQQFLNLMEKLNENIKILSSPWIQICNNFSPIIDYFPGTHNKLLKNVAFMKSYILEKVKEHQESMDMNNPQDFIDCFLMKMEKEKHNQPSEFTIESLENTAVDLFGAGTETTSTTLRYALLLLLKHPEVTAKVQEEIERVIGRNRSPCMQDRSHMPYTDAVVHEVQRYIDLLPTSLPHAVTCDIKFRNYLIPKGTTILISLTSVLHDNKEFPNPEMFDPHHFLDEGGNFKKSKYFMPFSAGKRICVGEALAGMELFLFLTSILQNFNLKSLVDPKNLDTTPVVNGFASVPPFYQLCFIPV
Compound,Potency [1],"activity change, negative = inhibition [2] [%]","activity change, negative = inhibition [3] [%]",Potency [4] [µM],Potency [5],Potency [6],Potency [7],activation [8] [%],Potency [9],Potency [10],"activity change, negative = inhibition [11]",Potency [12],"activity, negative = inhibition [13] [%]",Potency [14]
CC1(C)S[C@@H]2[C@H](C(=O)O)N=C(Cc3ccccc3)N2[C@H]1C(=O)O,> 11.4 µM,2.18,8.91,> 46,> 9.22 µM,inactive,inactive,,,,,,,
N#Cc1c(NC(=O)CCC(=O)O)ccc2ccccc12,> 11.4 µM,-3.75,18.9,> 46,> 9.22 µM,inactive,inactive,3.84,,,,,,
CC1(C)[C@@H]2CC[C@@]1(CS(=O)(=O)Nc1ccccc1)C(=O)C2,> 11.4 µM,-11.4,4.16,> 46,> 9.22 µM,inactive,inactive,,2 µM (active),,,,,
C[C@H]1CCCC=CC2C[C@H](OC(=O)CN(C)C)C[C@@H]2[C@@H](O)/C=C\C(=O)O1 (stereo not given in full),> 11.4 µM,-7.78,29.7,> 46,> 9.22 µM,inactive,inactive,,,inactive,229% [at 11.4 µM],3.98 µM (active),,
Fc1cccc(Cl)c1/C=N\N=C1c2ccccc2-c2ccccc21,> 11.4 µM,13.6,,> 46,> 9.22 µM,inactive,inactive,,,,,,6.95,
COc1ccc(CC[N@+]2(C)COc3cc4oc(=O)cc(C)c4cc3C2)cc1OC,11 µM,10.2,,> 46,> 9.22 µM,,inactive,,,,,,5.96,
NC(Cc1ccccc1)(C(=O)O)C(=O)O,> 11.4 µM,4.48,,> 46,> 9.22 µM,inactive,inactive,,,,,,-6.13,
c1ccc(CN2CC[C@@H](CNc3ncnc4ccccc34)C2)cc1,> 11.4 µM,3.93,,> 46,> 9.22 µM,inactive,inactive,,,,,,8.92,0.794 µM (active)
Clc1ccc(/C=C\c2nc(Cl)c(-c3ccc(Cl)cc3)c(Cl)n2)cc1,> 11.4 µM,-5.65,,> 46,> 9.22 µM,inactive,inactive,,,,,,-0.809,
CC(=O)Nc1ccc2c(c1)/C(=C/c1ccc([N+](C)(C)C)cc1)c1ccccc1-2,9.02 µM (active),-9.13,,> 46,> 9.22 µM,inactive,inactive,,,,,,4.17,
COC(=O)c1ccc(CCc2cc(O)ccc2O)cc1,> 11.4 µM,-7.43,,> 46,> 9.22 µM,inactive,inactive,,3.16 µM (active),,,inactive,-16.8,
CC(C)C[C@H](N)C(=O)O,> 11.4 µM,10.7,,> 46,> 9.22 µM,inactive,inactive,,,,,,5.12,
O=C1Nc2ccccc2[C@]1(O)Cc1ccccn1,> 11.4 µM,1.94,,> 46,0.26 µM (active),inactive,inactive,-8.99,,,,,12.1,
C[C@H](CCC(=O)O)[C@H]1CC[C@@H]2[C@H]3CC[C@H]4C[C@H](O)CC[C@@]4(C)[C@@H]3CC[C@@]21C,> 11.4 µM,17.2,,> 46,> 9.22 µM,inactive,inactive,,,,,,-10,
Clc1ccc(CSCc2ccc(Cl)cc2Cl)c(Cl)c1,> 11.4 µM,-7.04,,> 46,> 9.22 µM,inactive,inactive,,,,,,1.58,
Nc1ncnc2nc(-c3ccc(C[P+](c4ccccc4)(c4ccccc4)c4ccccc4)cc3)[nH]c12,> 11.4 µM,3.32,,> 46,> 9.22 µM,inactive,inactive,,,,,,1.06,
